High-throughput results (PubChem BioAssay)
MITF primary: human MITF inhibition, primary screen | inhibition, % at 2.6 µM | O75030 | 0.91% of 650,000 active | AID 1259374 | AlphaScreen MITF homodimerization, bead proximity signal; in the data active = inhibition above about 50%;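 also: 0% = vehicle wells with protein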
Target sequence (O75030 whole entry, looked up): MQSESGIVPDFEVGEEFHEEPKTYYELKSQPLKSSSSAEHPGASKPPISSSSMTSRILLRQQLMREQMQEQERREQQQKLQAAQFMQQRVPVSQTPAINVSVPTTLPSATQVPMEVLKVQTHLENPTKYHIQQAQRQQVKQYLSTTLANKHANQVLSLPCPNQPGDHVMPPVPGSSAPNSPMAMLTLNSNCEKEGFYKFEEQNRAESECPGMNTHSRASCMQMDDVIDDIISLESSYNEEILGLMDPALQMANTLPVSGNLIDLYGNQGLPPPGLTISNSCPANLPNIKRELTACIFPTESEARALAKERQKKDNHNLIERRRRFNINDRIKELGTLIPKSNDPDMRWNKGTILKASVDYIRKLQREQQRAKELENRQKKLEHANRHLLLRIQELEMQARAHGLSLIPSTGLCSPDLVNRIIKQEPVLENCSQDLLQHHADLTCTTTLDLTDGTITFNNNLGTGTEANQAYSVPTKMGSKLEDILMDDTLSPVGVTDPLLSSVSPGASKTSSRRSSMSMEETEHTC
FBW7 act: human FBW7 E3 ligase activation, primary screen; AID 1259310; 0.13% of 650,000 active; AlphaScreen FBW7–phospho-cyclin E peptide binding, activator screen; Q969H0; normalized activity (activation), % at 26.1 µM; in the data active = normalized activity above about 1.9%;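 also: purified mutant Fbw7 with reduced substrate affinity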
GPR151 activ: activators of human GPR151. 1% of 650,000 active. AID 1508602. Q8TDV0. activation, % at 11.2 µM. PathHunter beta-arrestin GPR151 cells, luminescence; in the data active = activation above about 4.9%;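 also: 0% = median of compound wells and 100% = cells with positive control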
TEAD-YAP block: TEAD-YAP interaction inhibition; 1.4% of 640,000 active; HEK-TIYL cells, TEAD-Gal4/YAP UAS-luciferase luminescence; inhibition, % at 9.12 µM; in the data active = inhibition above about 32%;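 also: 0% = median of test compound wells and 100% = reference inhibitor wells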
GPR151 confirm: confirmation of human GPR151 activators; shares compounds with GPR151 activ; GPR151 PathHunter beta-arrestin cells, luminescence, 90 min; % of EA-reagent control over plate median; activation, % at 11.2 µM; 6,700 tested, under 10 active; AID 1508609;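 active = mean percent activation across replicates above the confirmation screen cutoff of 4.91%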
GPR119 ag: activates human GPR119 in a GPR151 counter-screen; shares compounds with GPR151 activ; GPR119 PathHunter beta-arrestin cells, luminescence, 90 min; 0 = compound-well median, 100 = enzyme-acceptor control; activation, % at 11.2 µM; 0.3% of 6,700 active; AID 1508611;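 active = mean percent activation in the counterscreen above 29.09%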;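 also: counterscreen on off-target GPR119 to flag nonselective hits from the GPR151 activator screen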
Numbers without * were called inactive; ! = not active in a repeat. An excerpt weighted towards active compounds, which were near 3.5% of everything screened.

COc1ccccc1NC(=O)CSc1nnc(CNC(=O)c2ccc(C)cc2)n1C was read as MITF primary -16, FBW7 act 0, GPR151 activ 1 and TEAD-YAP block 9.
`Cc1nc2ccccc2n1CCNS(=O)(=O)c1ccc(F)cc1` gave MITF primary 34, FBW7 act 0, GPR151 activ 6.4*, TEAD-YAP block -12, GPR151 confirm 1 and GPR119 ag 6.
For O=S(=O)(NCc1csc(-c2cccnc2)n1)c1ccc(Br)cc1 the results were MITF primary 11, FBW7 act 0, GPR151 activ 5.6*, TEAD-YAP block -9, GPR151 confirm 0 and GPR119 ag -10.
Screening CCN(CC)CCCN=Cc1c(O)[nH]c2ccccc12 returned MITF primary 12, FBW7 act 0, GPR151 activ 1 and TEAD-YAP block -15.
COc1ccc(CCNC(=O)NC2CC(=O)N(c3ccccc3)C2)cc1 (stereo not given) was read as MITF primary -2, FBW7 act 0, GPR151 activ 6.1*, TEAD-YAP block 0, GPR151 confirm 0 and GPR119 ag 3.
Screening CCC(C)(C)NC(=O)CN(C(=O)CCC(=O)Nc1cc(C)ccn1)c1cc(C)ccc1C returned MITF primary -3, FBW7 act 0, GPR151 activ 0 and TEAD-YAP block -4.
COc1ccc(OC)c(C2NC(C(=O)O)C3C(=O)N(c4ccccc4)C(=O)C23)c1 (stereo not given) was read as MITF primary -7, FBW7 act 0, GPR151 activ 5.2*, TEAD-YAP block -9, GPR151 confirm 0 and GPR119 ag 7.
`CCOC(=O)C1=C(C)OC(N)=C(C#N)C1c1ccc(F)c(Br)c1` (stereo not given) gave MITF primary 27, FBW7 act 1, GPR151 activ 9.6*, TEAD-YAP block 3, GPR151 confirm 0 and GPR119 ag 9.
Screening c1cn2c(-c3ccc4[nH]ccc4c3)cnc2c(Nc2ccc3[nH]ccc3c2)n1 returned MITF primary -11, FBW7 act 0, GPR151 activ 2 and TEAD-YAP block 0.
For COc1ccccc1N(CC(=O)NC(C(C)C)C(C)C)S(=O)(=O)c1ccc(C)cc1 the results were MITF primary 1, FBW7 act 0, GPR151 activ -2 and TEAD-YAP block -2.
`COc1ccc(C(=O)NC2CC2)cc1OC1CCN(C2Cc3ccccc3C2)CC1` gave MITF primary 4, FBW7 act 0, GPR151 activ 11*, TEAD-YAP block -23, GPR151 confirm 0 and GPR119 ag -1.
For CCOC(=O)C1=C(C)NC2=C(C(=O)C(C(=O)OC)C(C)C2)C1c1ccccc1OC(C)C (stereo not given) the results were MITF primary -4, FBW7 act 0, GPR151 activ 5.2*!, TEAD-YAP block -9, GPR151 confirm 1 and GPR119 ag 5.
`O=C1NC(=O)/C(=C\c2c(F)cccc2Cl)N1` gave MITF primary -15, FBW7 act 0, GPR151 activ 0 and TEAD-YAP block -5.
For COc1cc(NC(=O)c2ccccc2Cl)ccc1NC(=O)C(C)C the results were MITF primary 17, FBW7 act 0, GPR151 activ 10*, TEAD-YAP block -16, GPR151 confirm 0 and GPR119 ag -5.
For CCOC(=O)C1=C(O)/C(=C/c2cccc(OC)c2OC)SC1=Nc1ccc(Cl)cc1 the results were MITF primary 6, FBW7 act 0, GPR151 activ 2 and TEAD-YAP block 1.
`O=[N+]1C=C(c2ccco2)N([O-])C2CCCCC21` (stereo not given) gave MITF primary 3, FBW7 act 1, GPR151 activ 0 and TEAD-YAP block -2.
CCc1ccc(C(=O)COC(=O)CCC(=O)Nc2ccc(OC)cc2)cc1 was read as MITF primary 17, FBW7 act 0, GPR151 activ 6.5*, TEAD-YAP block 6, GPR151 confirm -1 and GPR119 ag -6.
Screening COc1ccc(S(=O)(=O)NCCc2sc3nc(-c4ccc(F)cc4)nn3c2C)cc1 returned MITF primary -6, FBW7 act 0, GPR151 activ 1 and TEAD-YAP block 14.
Screening CCCCCC(=O)Nc1ccc(N2CCN(CC)CC2)cc1 returned MITF primary 7, FBW7 act 0, GPR151 activ 11*, TEAD-YAP block -14, GPR151 confirm 0 and GPR119 ag 0.
N#CC1=C(N)Oc2n[nH]c(-c3cccc([N+](=O)[O-])c3)c2C1c1ccc(Cl)c(Cl)c1 (stereo not given) was read as MITF primary 5, FBW7 act 0, GPR151 activ 7.9*, TEAD-YAP block 3, GPR151 confirm -1 and GPR119 ag -6.
Screening CCOc1ccc(CN2CCN(Cc3ccc(SC)cc3)CC2)cc1 returned MITF primary 21, FBW7 act 0, GPR151 activ 1 and TEAD-YAP block 10.
Screening O=C(NCCCN1CCCC1)c1cc2c(s1)-c1ccccc1SC2 returned MITF primary 12, FBW7 act 0, GPR151 activ 6.0*, TEAD-YAP block -5, GPR151 confirm -1 and GPR119 ag -17.
O=C(c1ccoc1)N1CCC[C@@H]2CN(CCCc3ccccc3)CC[C@@H]21 was read as MITF primary 12, FBW7 act 0, GPR151 activ -1 and TEAD-YAP block 6.
Screening Cc1nc(-c2c(C(F)(F)F)oc3c(CN(C)C)c(O)ccc3c2=O)cs1 returned MITF primary -2, FBW7 act 0, GPR151 activ 5.1*, TEAD-YAP block 10, GPR151 confirm 0 and GPR119 ag -5.
CCc1ccccc1S(=O)(=O)Cc1ccc(C(=O)NC2CCCC2)o1 was read as MITF primary 14, FBW7 act 1, GPR151 activ 3 and TEAD-YAP block 8.
`Cc1ccc(C(=O)N/N=C/c2ccc3c(c2)OCO3)cc1` gave MITF primary 10, FBW7 act 0, GPR151 activ 2 and TEAD-YAP block 11.
For Cc1cccc(C(=O)NCCCN(C)C)c1 the results were MITF primary -2, FBW7 act 0, GPR151 activ 7.7*, TEAD-YAP block -3, GPR151 confirm -1 and GPR119 ag -2.
For c1cc(CNc2nc3nonc3nc2NC2CC2)c2cc[nH]c2c1 the results were MITF primary 10, FBW7 act 0, GPR151 activ 5.5*, TEAD-YAP block -1, GPR151 confirm 0 and GPR119 ag 8.
CCOc1c(S(=O)(=O)NCc2ccco2)ccc(Cl)c1Cl was read as MITF primary 13, FBW7 act 0, GPR151 activ 6.3*, TEAD-YAP block 5, GPR151 confirm -2 and GPR119 ag -15.
